From PubChem BioAssay
Several values for one entry are separate records, joined by “and”; a condition that tells them apart may be missing. Equal entries are not always repeated. Activity calls are given as the source filed them.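 The calls were made as follows, unless noted: active = thallium flux through the channel raised or lowered by more than 3 SD from vehicle-only wells, actives on both sides; inactive = the rest.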

What was measured:
[1] = P. berghei load reduction in hepatocytes – cell-based, HepG2, luciferase luminescence, HepG2 viability, primary screen (AID 624349; in the data active = parasite load remaining mostly below about 12%, no sharp cut-off; inactive = mostly above about 10%;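 also: 100% = mean of DMSO negative control wells on the same plate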); settings: P. berghei liver stage in HepG2, luciferase luminescence, concentration not given here; parasite load remaining: stronger effect = lower value; viability: measured here: HepG2 viability without parasites
[2] = signal quenchers or enhancers, Cy5 substrate/SSB – biochemical, NIH Clinical Collection, E. coli SSB, artefact control for HCV NS3 helicase inhibitor project (AID 743268; call rule not given here); settings: Cy5-oligo bound E. coli SSB, fluorescence interference
[3] = tested on: Hepatitis C virus NS3 helicase; assay: blockers of NS3h binding to DNA – biochemical, fluorescence polarization, NIH Clinical Collection, primary screen (AID 743270; call rule not given here); settings: NS3 helicase binding to Cy5-dT15 DNA, stronger effect = higher value, concentration not given here
[4] = target: Single-stranded DNA-binding protein (Escherichia coli (strain K12)) (UniProt P0AGE0); assay: SSB-ssDNA binding inhibitors – biochemical, fluorescence polarization, NIH Clinical Collection, counter-screen for HCV NS3 helicase inhibitor project (AID 743271; in the data active = inhibition above about 28%); settings: E. coli SSB-DNA binding, stronger effect = higher value, concentration not given here
[5] = compounds distorting NS3 helicase fluorescence signal – biochemical, NIH Clinical Collection, artefact control for HCV NS3 helicase inhibitor project (AID 743272; call rule not given here;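 also: HCV NS3 helicase with a Cy5 labelled single stranded DNA probe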); settings: fluorescence interference counterscreen, HCV NS3 helicase assay; stronger effect = lower value
[6] = tested on: Neuropilin-2 / VEGF-C interaction (human); assay: small molecules blocking Neuropilin-2/VEGF-C interaction – biochemical, microplate binding format, z-score (AID 743281; call rule not given here); settings: microplate NRP2/VEGF-C binding assay; stronger effect = lower value
[7] = modulation of C. elegans fzo-1 (AID 1259413; call rule not given here;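 also: fzo-1 mutant C. elegans worms in liquid wells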); settings: C. elegans fzo-1 modulator screen, mean read-out; stronger effect = higher value
[8] = viability loss with induced miR-34 in A549 – imaging, A549 dox-inducible miR-34, nuclei and caspase counts, primary screen (AID 1347080;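 active = compounds whose cell count with miR-34 switched on is under 0.7 times the count with it off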); settings: A549 miR-34 inducible, Hoechst nuclei count, 48 h
[9] = galactose survival enhancers in mitochondrial complex I cybrids – cell-based, galactose medium, ATP luminescence, primary screen (AID 1645843;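 active = z-score of at least 1.8 in each of two replicates, scored against plate mean and spread of sample wells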;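 also: positive z means more ATP and so rescue of galactose-driven cybrid death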); settings: complex I mutant cybrid cells, 72 h, stronger effect = higher value
F380Y = assay: BK channel mutant inhibitors and activators – cell-based, U2OS BacMam, thallium flux, beta subunits, selectivity assay, profiling panel (AID 1259406); settings: U2OS BacMam BK variants, at 30 µM;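 also: initial slope of Thallos dye fluorescence rise after thallium is added; log ratio against the mean of 0.3% DMSO vehicle wells on the same plate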
F380Y/beta1 = assay: as above; settings: U2OS BacMam BK variants, at 30 µM
F380Y/beta2Delta = assay: as above; settings: U2OS BacMam BK variants, at 30 µM
F380Y/beta4 = assay: as above; settings: U2OS BacMam BK variants, at 30 µM
[10] = target: Calcium-activated potassium channel subunit alpha-1 (Homo sapiens) + Leucine-rich repeat-containing protein 26 (Homo sapiens) (UniProt Q12791+Q2I0M4); assay: as above; settings: U2OS BacMam BK variants, F380Y/Slo1WT/gamma1, at 30 µM
R275C = assay: as above; settings: U2OS BacMam BK variants, at 30 µM
R275C/beta1 = assay: as above; settings: U2OS BacMam BK variants, at 30 µM
R275C/beta2Delta = assay: as above; settings: U2OS BacMam BK variants, at 30 µM
R275C/beta4 = assay: as above; settings: U2OS BacMam BK variants, at 30 µM
R275C/Slo1WT/beta2 = assay: as above; settings: U2OS BacMam BK variants, at 30 µM
[11] = MELAS cybrid and Rieske KO viability enhancers – cell-based, MELAS cybrids, Rieske KO mouse fibroblasts, CellTiter-Glo, primary screen (AID 1508586;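 active = mean z-score across replicates of 1.96 or higher in either the MELAS or the Rieske mutant cell line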;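 also: z relative to plate mean and SD of compound and empty wells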); settings: low glucose
[12] = stronger effect = lower value, cell number ratio, induced over uninduced
[13] = measured here: relative caspase fold change +Dox/-Dox
[14] = measured here: total cells with miR-34 induction, stronger effect = lower value
[15] = measured here: total cells without miR-34 induction
[16] = MELAS cybrid survival, CellTiter-Glo 48 h, stronger effect = higher value
[17] = Rieske KO mouse fibroblast survival, CellTiter-Glo 72 h

Sequence of Calcium-activated potassium channel subunit alpha-1 (Homo sapiens) + Leucine-rich repeat-containing protein 26 (Homo sapiens) (Q2I0M4 whole entry, looked up, one chain of several): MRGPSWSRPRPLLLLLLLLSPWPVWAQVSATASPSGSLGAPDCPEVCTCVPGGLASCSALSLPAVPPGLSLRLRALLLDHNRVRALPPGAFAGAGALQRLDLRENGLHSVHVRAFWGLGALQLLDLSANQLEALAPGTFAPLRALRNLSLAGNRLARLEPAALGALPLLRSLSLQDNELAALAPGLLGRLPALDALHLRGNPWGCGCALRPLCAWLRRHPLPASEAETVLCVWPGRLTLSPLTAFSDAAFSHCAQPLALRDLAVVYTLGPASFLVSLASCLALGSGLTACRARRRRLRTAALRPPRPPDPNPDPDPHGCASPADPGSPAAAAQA

Nc1ccc2cn[nH]c2c1
64.9%: viability [1]
inactive: parasite load remaining [1] 61.3% | fluorescence ratio [2] 0.99 | inhibition [3] -1.09% | inhibition [4] -0.39% | fluorescence ratio [5] 0.98 | z-score [6] -0.807 | mean signal [7] 290 | fold change [8, 12] 0.924 | z-score [9] 0.52 | log fold change Tl+ flux (F380Y) -0.0182 | log fold change Tl+ flux (F380Y/beta1) -0.022 | log fold change Tl+ flux (F380Y/beta2Delta) 0.0231 | log fold change Tl+ flux (F380Y/beta4) -0.00919 | log fold change Tl+ flux [10] 0.0509 | log fold change Tl+ flux (R275C) -0.0141 | log fold change Tl+ flux (R275C/beta1) -0.000281 | log fold change Tl+ flux (R275C/beta2Delta) 0.0572 | log fold change Tl+ flux (R275C/beta4) -0.0327 | log fold change Tl+ flux (R275C/Slo1WT/beta2) 0.0188
1.71: fold change [8, 13]
8130: cell count [8, 14]
8800: cell count [8, 15]

O=C(OC1C[C@@H]2CC3C[C@H](C1)N2CC3=O)c1c[nH]c2ccccc12 (some centres undefined)
inactive: parasite load remaining [1] 52.7% | fluorescence ratio [2] 1.02 | inhibition [3] -2.84% | inhibition [4] -2.76% | fluorescence ratio [5] 1 | z-score [6] -0.0143 | mean signal [7] 222 | z-score [11, 16] 0.403 | log fold change Tl+ flux (F380Y) 0.0495 | log fold change Tl+ flux (F380Y/beta1) 0.0612 | log fold change Tl+ flux (F380Y/beta2Delta) 0.0379 | log fold change Tl+ flux (F380Y/beta4) 0.00589 | log fold change Tl+ flux [10] -0.004 | log fold change Tl+ flux (R275C) -0.0531 | log fold change Tl+ flux (R275C/beta1) 0.0632 | log fold change Tl+ flux (R275C/beta2Delta) 0.00308 | log fold change Tl+ flux (R275C/beta4) 0.022 | log fold change Tl+ flux (R275C/Slo1WT/beta2) 0.011
72.3%: viability [1]
-0.707: z-score [11, 17]

CCC(=C(c1ccccc1)c1ccc(OCCN(C)C)cc1)c1ccccc1
4730 and 2790: cell count [8, 14]
active: z-score [11, 16] 5.74
31.4%: viability [1]
11.9: z-score [11, 17]
inactive: parasite load remaining [1] -1.78% | fluorescence ratio [2] 1.01 | inhibition [3] 0.45% | inhibition [4] 7.15% | fluorescence ratio [5] 0.9 | fold change [8, 12] 0.958 and 0.928 | z-score [9] -0.495 | log fold change Tl+ flux (F380Y) -0.00968 | log fold change Tl+ flux (F380Y/beta1) -0.0043 | log fold change Tl+ flux (F380Y/beta2Delta) -0.0174 | log fold change Tl+ flux (F380Y/beta4) -0.00798 | log fold change Tl+ flux [10] -0.0114 | log fold change Tl+ flux (R275C) -0.00676 | log fold change Tl+ flux (R275C/beta1) -0.0153 | log fold change Tl+ flux (R275C/beta2Delta) -0.0428 | log fold change Tl+ flux (R275C/beta4) 0.00537 | log fold change Tl+ flux (R275C/Slo1WT/beta2) 0.0353
4930 and 3010: cell count [8, 15]
2.28 and 0.707: fold change [8, 13]

Fc1ccc(C2CCNCC2COc2ccc3c(c2)OCO3)cc1 (centres undefined)
inactive: parasite load remaining [1] -4.52% | fluorescence ratio [2] 1 | inhibition [3] -15% | inhibition [4] 3.34% | fluorescence ratio [5] 0.83 | fold change [8, 12] 0.992 and 1.04 and 0.943 | z-score [11, 16] -1.22 | z-score [9] -0.98 and -1.43 | log fold change Tl+ flux (F380Y/beta1) 0.116 | log fold change Tl+ flux [10] 0.0579 | log fold change Tl+ flux (R275C) 0.0588 | log fold change Tl+ flux (R275C/Slo1WT/beta2) -0.0537
active: log fold change Tl+ flux (F380Y) 0.146 | log fold change Tl+ flux (F380Y/beta2Delta) 0.246 | log fold change Tl+ flux (F380Y/beta4) 0.274 | log fold change Tl+ flux (R275C/beta1) 0.254 | log fold change Tl+ flux (R275C/beta2Delta) 0.126 | log fold change Tl+ flux (R275C/beta4) 0.218
1.42 and 1.09 and 2.45: fold change [8, 13]
0.964: z-score [11, 17]
6000 and 6830 and 9050: cell count [8, 15]
0.26%: viability [1]
5960 and 7070 and 8540: cell count [8, 14]

CN(C)[C@@H]1C(=O)C(C(=O)NCN2CCCC2)=C(O)[C@@]2(O)C(=O)C3=C(O)c4c(O)cccc4[C@@](C)(O)C3CC12 (some centres undefined)
0.92: fold change [8, 13]
91.9% and 67.8%: viability [1]
active: fluorescence ratio [2] 0.68 | inhibition [4] 45.3% | fluorescence ratio [5] 0.76
10400: cell count [8, 15]
9290: cell count [8, 14]
inactive: parasite load remaining [1] 77.2% and 69.4% | inhibition [3] -3.71% | z-score [6] 0.267 | mean signal [7] 213 | fold change [8, 12] 0.896 | log fold change Tl+ flux (F380Y) -0.0801 | log fold change Tl+ flux (F380Y/beta1) -0.00765 | log fold change Tl+ flux (F380Y/beta2Delta) -0.0371 | log fold change Tl+ flux (F380Y/beta4) -0.0313 | log fold change Tl+ flux [10] 0.0591 | log fold change Tl+ flux (R275C) 0 | log fold change Tl+ flux (R275C/beta1) -0.0252 | log fold change Tl+ flux (R275C/beta2Delta) 0.0108 | log fold change Tl+ flux (R275C/beta4) -0.0407 | log fold change Tl+ flux (R275C/Slo1WT/beta2) 0.0233

CC(=O)[C@@]1(O)CC[C@H]2[C@@H]3C[C@H](C)C4=CC(=O)CC[C@]4(C)[C@H]3CC[C@@]21C
inactive: parasite load remaining [1] 37.7% | fluorescence ratio [2] 0.96 | inhibition [3] -0.22% | inhibition [4] -0.39% | fluorescence ratio [5] 0.95 | z-score [6] -0.215 | mean signal [7] 243 | log fold change Tl+ flux (F380Y) 0.0243 | log fold change Tl+ flux (F380Y/beta1) 0.0476 | log fold change Tl+ flux (F380Y/beta2Delta) 0.0349 | log fold change Tl+ flux (F380Y/beta4) -0.018 | log fold change Tl+ flux [10] 0.00484 | log fold change Tl+ flux (R275C) -0.0195 | log fold change Tl+ flux (R275C/beta1) 0.0286 | log fold change Tl+ flux (R275C/beta2Delta) -0.00744 | log fold change Tl+ flux (R275C/beta4) 0.0101 | log fold change Tl+ flux (R275C/Slo1WT/beta2) -0.0331
68%: viability [1]

CN1C2CCC1CC(OC(c1ccccc1)c1ccccc1)C2 (centres undefined)
active: log fold change Tl+ flux (F380Y) 0.117 | log fold change Tl+ flux (F380Y/beta2Delta) 0.124 | log fold change Tl+ flux (F380Y/beta4) 0.212 | log fold change Tl+ flux (R275C/beta1) 0.237 | log fold change Tl+ flux (R275C/beta4) 0.252
81.7% and 71.5% and 99.9%: viability [1]
inactive: parasite load remaining [1] 25.8% and 92.2% and 42.8% | fluorescence ratio [2] 1.04 | inhibition [3] -5.91% | inhibition [4] -4.29% | fluorescence ratio [5] 1.01 | mean signal [7] 197 | z-score [11, 16] -0.325 | z-score [9] -0.84 and -0.76 | log fold change Tl+ flux (F380Y/beta1) 0.0778 | log fold change Tl+ flux [10] 0.00637 | log fold change Tl+ flux (R275C) -0.0804 | log fold change Tl+ flux (R275C/beta2Delta) 0.0793 | log fold change Tl+ flux (R275C/Slo1WT/beta2) 0.0196
-0.171: z-score [11, 17]
